# Test results from PubChem BioAssay (NCI).
# Where “and” joins values, the source holds several entries; their conditions need not be identical. Equal entries are not always repeated. Compounds without any hit were thinned out: in the full panel of roughly 79,000, 15% have a hit. The source holds several records for some structures; these can differ, active in one and inactive in another. Calls of active or inactive are those of the source. Rule as the data show it: active = growth inhibition above about 70%; inactive = the rest.
# Columns and labels:
# [1] = NCI Yeast Anticancer Drug Screen. Data for the rad50 strain (AID 155);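 also: 0% = growth of vehicle-only cultures of the same strain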; conditions: S. cerevisiae rad50 strain growth inhibition, stronger effect = higher value
# Summary of the method: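 Growth of the mutant yeast was measured after compound exposure and referenced to vehicle-treated cultures.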
# [2] = NCI Yeast Anticancer Drug Screen. Data for the mec2-1 strain (AID 157); conditions: S. cerevisiae mec2-1 strain, stronger effect = higher value
# Summary of the method: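 Vehicle-treated cultures served as reference for growth inhibition of compound-exposed mec2-1 yeast.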
# [3] = NCI Yeast Anticancer Drug Screen. Data for the sgs1 mgt1 strain (AID 161);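 also: 0% = growth of cultures given vehicle only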; conditions: S. cerevisiae sgs1 mgt1 strain, stronger effect = higher value
# Summary of the method: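 Inhibition of yeast growth, normalised to vehicle-treated controls, is reported for a strain bearing genetic alterations in DNA damage repair.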
# [4] = NCI Yeast Anticancer Drug Screen. Data for the cln2 rad14 strain (AID 165);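 also: 0% = growth equal to vehicle treated cultures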; conditions: S. cerevisiae cln2 rad14 strain, stronger effect = higher value
# Summary of the method: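 Each compound was tested on cln2 rad14 yeast. Inhibition of growth was calculated against vehicle-exposed controls.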
# [5] = NCI Yeast Anticancer Drug Screen. Data for the bub3 strain (AID 167); conditions: S. cerevisiae bub3 mutant strain, stronger effect = higher value
# Summary of the method: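 Whole-cell yeast assay. The mutant strain was incubated with compounds, and growth inhibition was determined by comparison with vehicle-treated cells.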
# [6] = NCI Yeast Anticancer Drug Screen. Data for the mlh1 rad18 strain (AID 175); conditions: S. cerevisiae mlh1 rad18 strain growth inhibition, stronger effect = higher value
# Summary of the method: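 Vehicle-treated cultures served as the reference for growth inhibition in a yeast strain carrying DNA damage repair alterations exposed to each compound.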
# [7] = at 5.0 µM (retest, dose inferred, filed as 0.5)
# [8] = at 50.0 µM (retest, dose inferred, filed as 5.0)
SMILES,"growth inhibition [1, 7]","growth inhibition [1, 8]",growth inhibition ([1]; at 50.0 µM),"growth inhibition [2, 7]","growth inhibition [2, 8]",growth inhibition ([2]; at 50.0 µM),"growth inhibition [3, 7]","growth inhibition [3, 8]",growth inhibition ([3]; at 50.0 µM),"growth inhibition [4, 7]","growth inhibition [4, 8]",growth inhibition ([4]; at 50.0 µM),"growth inhibition [5, 7]","growth inhibition [5, 8]",growth inhibition ([5]; at 50.0 µM),"growth inhibition [6, 7]","growth inhibition [6, 8]",growth inhibition ([6]; at 50.0 µM)
COc1ccccc1NC(=O)C(/C=N/C(=S)NCCNc1ccc(OC)c(OC)c1)=C(\C)O,1% (inactive),3% (inactive),9.7% (inactive),-55% (inactive),-10% (inactive),-2.25% (inactive),2% (inactive),-8% (inactive),16.4% (inactive),-22% (inactive),-14% (inactive),43.2% (inactive),2% (inactive),-27% (inactive),7.25% (inactive),10% (inactive),-2% (inactive),15.1% (inactive)
O=C1c2cccc(O)c2C(=O)c2c(O)cccc21,67% (inactive),73% (active),55% (inactive) and 74.8% (active),28% (inactive),36% (inactive),38.1% (inactive) and 42.8% (inactive),21% (inactive),50% (inactive),41.6% (inactive) and 45.6% (inactive),18% (inactive),25% (inactive),44.1% (inactive) and -10.8% (inactive),24% (inactive),62% (inactive),42.6% (inactive) and 39.5% (inactive),42% (inactive),66% (inactive),50.4% (inactive) and 66.1% (inactive)
COC(O)C(=O)c1c2c(cc3c1CCC3)CCCC2 (stereo not drawn),96% (active),100% (active),81.1% (active),98% (active),99% (active),88.4% (active),98% (active),99% (active),89.1% (active),85% (active),100% (active),91.7% (active),99% (active),100% (active),90.5% (active),98% (active),100% (active),92.5% (active)
Nc1cc2c(cc1Cl)[nH]c(=O)c1cc(Cl)ccc12,46% (inactive),65% (inactive),86.2% (active),27% (inactive),14% (inactive),3.6% (inactive),26% (inactive),17% (inactive),18.3% (inactive),10% (inactive),6% (inactive),-0.9% (inactive),39% (inactive),10% (inactive),-11.3% (inactive),38% (inactive),40% (inactive),22.6% (inactive)
O=[N+]([O-])c1cc2c(cc1S(=O)(=O)O)C1C(C3C2C2(Cl)C(Cl)=C(Cl)C3(Cl)C2(Cl)Cl)C2(Cl)C(Cl)=C(Cl)C1(Cl)C2(Cl)Cl (stereo not drawn),-3% (inactive),10% (inactive),66.2% (inactive),-10% (inactive),26% (inactive),69.9% (inactive),22% (inactive),41% (inactive),72.5% (active),34% (inactive),41% (inactive),54.2% (inactive),-1% (inactive),44% (inactive),71.2% (active),8% (inactive),57% (inactive),67.3% (inactive)
O=[N+]([O-])c1c(Br)cc(Br)c2c1Nc1c(ccc(Cl)c1Cl)S2,14% (inactive),94% (active),96.5% (active),26% (inactive),95% (active),96.7% (active),13% (inactive),95% (active),96.4% (active),20% (inactive),93% (active),94.2% (active),28% (inactive),95% (active),94.8% (active),39% (inactive),95% (active),95.3% (active)
CC1=NC(=Cc2ccc([N+](=O)[O-])cc2)C(=O)N1n1c(-c2ccccc2)nc2ccccc2c1=O,3% (inactive),1% (inactive),48.9% (inactive),-13% (inactive),0% (inactive),63.8% (inactive),5% (inactive),7% (inactive),45.3% (inactive),13% (inactive),11% (inactive),77% (active),-15% (inactive),-2% (inactive),68% (inactive),11% (inactive),1% (inactive),62.8% (inactive)
NC(=O)c1cc(Br)cc(Br)c1O,14% (inactive),79% (active),62.2% (inactive),-13% (inactive),86% (active),75.1% (active),9% (inactive),90% (active),48.5% (inactive),5% (inactive),87% (active),94.5% (active),1% (inactive),77% (active),89.8% (active),-10% (inactive),85% (active),79.6% (active)
CC(=O)NC1C(O)OC(CO)C(OC2OC(CO)C(O)C(O)C2NC(=O)NCCCCCCNC(=O)n2cc(F)c(=O)[nH]c2=O)C1O (stereo not drawn),3% (inactive) and 85% (active),58% (inactive) and 98% (active),43.1% (inactive) and 91.9% (active),-5% (inactive) and 78% (active),70% (active) and 99% (active),72.2% (active) and 93.5% (active),7% (inactive) and 93% (active),81% (active) and 98% (active),78.8% (active) and 88.5% (active),8% (inactive) and 52% (inactive),20% (inactive) and 98% (active),24.8% (inactive) and 63.7% (inactive),5% (inactive) and 46% (inactive),19% (inactive) and 99% (active),25.2% (inactive) and 75.5% (active),4% (inactive) and 87% (active),48% (inactive) and 98% (active),37% (inactive) and 86.8% (active)
O=C1C=CC(=CC=C2C=CN(CCCCCCCCCCCO)C=C2)C=C1,12% (inactive) and 36% (inactive),93% (active) and 3% (inactive),88.8% (active) and 49.2% (inactive),6% (inactive) and 40% (inactive),90% (active) and -2% (inactive),85.5% (active) and 65% (inactive),-10% (inactive) and 44% (inactive),93% (active) and 2% (inactive),87.6% (active) and 62.8% (inactive),7% (inactive) and 18% (inactive),91% (active) and -8% (inactive),82.7% (active) and 57.4% (inactive),-3% (inactive) and 34% (inactive),98% (active) and 2% (inactive),83% (active) and 50.6% (inactive),10% (inactive) and 37% (inactive),80% (active) and 1% (inactive),88% (active) and 59.2% (inactive)
CCOc1ccc(NC(=O)/C(=C\c2ccc(C)cc2)C(C)=O)cc1,-17% (inactive),-1% (inactive),-32% (inactive) and 8.1% (inactive),-2% (inactive),-3% (inactive),-2.3% (inactive) and -25.1% (inactive),9% (inactive),-4% (inactive),2.9% (inactive) and 3.65% (inactive),-6% (inactive),5% (inactive),-24.8% (inactive) and -8.15% (inactive),-3% (inactive),-5% (inactive),-2.4% (inactive) and -19.2% (inactive),-3% (inactive),-5% (inactive),6% (inactive) and 0.5% (inactive)
CCOC(=O)/C(C#N)=C\c1ccc([N+](=O)[O-])o1,15% (inactive),98% (active),-8.25% (inactive) and 99% (active),12% (inactive),99% (active),-12.1% (inactive) and 99.3% (active),8% (inactive),99% (active),-20.9% (inactive) and 99.3% (active),4% (inactive),98% (active),19.1% (inactive) and 99% (active),12% (inactive),99% (active),-13.4% (inactive) and 99.2% (active),16% (inactive),99% (active),-16.9% (inactive) and 99% (active)
Cc1ccc(C23C=CC(c4ccccc4)(C2)C2C(=O)OC(=O)C23)cc1 (stereo not drawn),86% (active),96% (active),98.5% (active),85% (active),97% (active),98.5% (active),81% (active),98% (active),98.6% (active),36% (inactive),97% (active),92.2% (active),85% (active),97% (active),98.7% (active),79% (active),97% (active),95.8% (active)
Cc1nnc(S(=O)(=O)c2ccc(N=Nc3c(N)nc(N)nc3N)cc2)s1,6% (inactive),20% (inactive),-5.45% (inactive),8% (inactive),-5% (inactive),-13.2% (inactive),-8% (inactive),-9% (inactive),-9.15% (inactive),9% (inactive),4% (inactive),68.4% (inactive),-1% (inactive),7% (inactive),-23.5% (inactive),11% (inactive),7% (inactive),6.4% (inactive)
CN(C)CCCN=c1c2ccccc2n(O)c2cccc([N+](=O)[O-])c12,6% (inactive),2% (inactive),72.5% (active),23% (inactive),-4% (inactive),26.8% (inactive),2% (inactive),-1% (inactive),46.9% (inactive),11% (inactive),8% (inactive),22.4% (inactive),9% (inactive),-10% (inactive),45.4% (inactive),7% (inactive),6% (inactive),-31.7% (inactive)
COC(=O)c1nnn(-c2ccc(S(N)(=O)=O)cc2)c1N,-9% (inactive),-16% (inactive),36.6% (inactive),-4% (inactive),-10% (inactive),19.6% (inactive),-9% (inactive),-20% (inactive),53.5% (inactive),1% (inactive),1% (inactive),18.7% (inactive),-22% (inactive),-7% (inactive),-4.45% (inactive),-13% (inactive),-23% (inactive),64.9% (inactive)
